Screens deposited in PubChem BioAssay by Broad Institute.
A selection: hits, their analogues and other compounds. The true share with any hit is near 2.7%.
PGC1a acetyl inh: PGC1a acetylation modulation, inhibitor mode; U2OS PGC1a acetylation, AlphaScreen anti-acetyl-lysine; with virally co-expressed GCN5 acetyltransferase; inhibition, % at 15.6 µM; actives 0.17% (n = 350,000); AID 651687;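 active = every replicate shows inhibition of at least 40%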;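 also: 0% = neutral control wells and 100% = positive control wells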
INS-1E GSIS act: GLuc luminescence reporter in INS-1E cells, primary screen for activators of glucose-dependent secretion of insulin; INS-1E GLuc reporter insulin secretion, 2-3 h; activation, % at 16.6 µM; actives 0.61% (n = 370,000); AID 743287;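 active = lowest replicate activation of at least 40%, so every replicate reaches that level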;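 also: 0% = median of neutral control wells and 100% = median of IBMX positive control wells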
PAX8 inh HTS: lowers PAX8-driven luciferase in RMG-I cells. RMG-I TPO-luciferase reporter, SteadyGlo, 24 h. inhibition, % at 12.6 µM. actives 1.2% (n = 360,000). AID 652154;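 active = mean replicate inhibition at least 60% with every replicate also reaching 60%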;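 also: luciferase light reporting Pax8 driven TPO promoter activity; plate controls were median of neutral control wells for no effect and mitoxantrone controls for full effect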
CFTR F508del cor: correctors of CFTR F508del function in bronchial epithelial cells; actives 0.36% (n = 350,000); activity (quench increase), % at 7.58 µM; CFBE cells, YFP halide quenching; stimulated with forskolin plus potentiator P3; % fluorescence drop versus neutral controls;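 active = mean added fluorescence quench of at least 8% versus neutral control, with both replicates also reaching 8%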;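 also: cells transiently co-express mutant CFTR-F508del with the halide-sensitive YFP; corrector assay measuring rescue of mutant channel to the surface after 24 h compound exposure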
HIV Env fusion: blocks HIV Env-driven cell-cell fusion; inhibition, % at 12.3 µM; HeLa-JRFL Env/CEM21 cell fusion, luciferase; AID 651610; actives 1.1% (n = 360,000);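 active = mean replicate inhibition score of at least 50 and every replicate individually at or above 50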;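 also: 0% = plate neutral controls and 100% = maraviroc near 300 nM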
EWS-Fli inh: blocks EWS/Fli oncoprotein-driven transcription. inhibition, % at 12.6 µM. A673 NR0B1-luciferase reporter, viability-normalised. actives 0.67% (n = 350,000);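 active = mean inhibition of at least 50% after viability correction, with every replicate also passing that limit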;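 also: firefly luciferase signal divided by Alamar Blue viability fluorescence both relative to DMSO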
Numbers without * were called inactive; ! = not confirmed by another sample; [ ] = dose if it differs, or a comment.

For COc1ccc(S(=O)(=O)Nc2ccccc2OC)cc1N=Nc1c(O)[nH]c(=S)[nH]c1=O the results were PGC1a acetyl inh 10, INS-1E GSIS act 99*, PAX8 inh HTS 37, CFTR F508del cor 2, HIV Env fusion -9 and EWS-Fli inh 10.
Screening CC(=O)N1[C@H](C(=O)NC2CCC2)[C@@H](CO)[C@@H]2Cn3c(ccc(C4=CCCC4)c3=O)[C@@H]21 returned PGC1a acetyl inh -2, INS-1E GSIS act -9, CFTR F508del cor 1 and EWS-Fli inh -1.
Screening COc1ccc(CSc2nnnn2C)cc1F returned PGC1a acetyl inh 1.
Screening COc1ccc2cc(C#N)c(SCC(=O)NNC(=O)Cc3ccccc3)nc2c1 returned PGC1a acetyl inh -2, PAX8 inh HTS -9 and HIV Env fusion -90.
O=C(Cn1ncc(Cl)c(Cl)c1=O)N1CCN(Cc2ccccc2)CC1 was read as INS-1E GSIS act -2, PAX8 inh HTS 73*, CFTR F508del cor -7, HIV Env fusion -110 and EWS-Fli inh 67*.
Screening Cc1c(CC(=O)NCCCCCC(=O)O)c(=O)oc2cc3c(cc12)CCC(C)(C)O3 returned PGC1a acetyl inh -3, INS-1E GSIS act 6, PAX8 inh HTS 4, CFTR F508del cor 0, HIV Env fusion -5 and EWS-Fli inh -8.
Screening C=C(C)c1cccc(C(C)(C)NC(=O)N2CCN(c3ccccc3)CC2)c1 returned INS-1E GSIS act -2, PAX8 inh HTS -4, CFTR F508del cor -1, HIV Env fusion 4 and EWS-Fli inh 6.
For CN(Cc1ccccc1C#N)S(=O)(=O)c1cccs1 the results were PGC1a acetyl inh -9, INS-1E GSIS act -1, PAX8 inh HTS 0, CFTR F508del cor 0, HIV Env fusion 13 and EWS-Fli inh -17.
For O=C(NCc1cccnc1)c1ccccc1NS(=O)(=O)c1ccc(F)cc1 the results were PGC1a acetyl inh -2, INS-1E GSIS act 11, PAX8 inh HTS 7, CFTR F508del cor 2 and HIV Env fusion -17.
For C[C@@H]1CN([C@H](C)CO)C(=O)c2cc(NC(=O)Nc3ccc(F)cc3)ccc2O[C@@H](C)CCCCO[C@H]1CN(C)S(=O)(=O)c1cccs1 the results were PGC1a acetyl inh -7, INS-1E GSIS act -10, PAX8 inh HTS 68*!, CFTR F508del cor 1, HIV Env fusion 17 and EWS-Fli inh 31.
Screening CO[C@H]1CN(C)C(=O)c2ccc(NC(C)=O)cc2OC[C@H](C)N(C(=O)CN2CCOCC2)C[C@@H]1C returned PGC1a acetyl inh 2, INS-1E GSIS act -7, CFTR F508del cor -2 and EWS-Fli inh -2.
`COc1ccc(NC(=O)CSc2nnc(Cc3cccs3)n2C)cc1` gave INS-1E GSIS act 5, PAX8 inh HTS -3, CFTR F508del cor 10*, HIV Env fusion 13 and EWS-Fli inh -8.
`CC(=O)c1cc(F)c(N2CCCCCC2)cc1C` gave PGC1a acetyl inh 7, PAX8 inh HTS -47 and HIV Env fusion -69.
Screening C[C@H]1CN([C@@H](C)CO)C(=O)Cc2cc(NC(=O)Nc3ccc(F)cc3)ccc2O[C@@H]1CN(C)C(=O)Nc1ccccc1 returned PGC1a acetyl inh 2, INS-1E GSIS act -2, PAX8 inh HTS -6, CFTR F508del cor 0 and EWS-Fli inh -3.
For O=C1NC(=Nc2cccnc2)S/C1=C/c1ccc(F)cc1 the results were PGC1a acetyl inh 12, INS-1E GSIS act 4, PAX8 inh HTS 17, CFTR F508del cor 14*, HIV Env fusion -27 and EWS-Fli inh -8.
Screening CCOc1ccccc1C1CC(=O)Nc2cc(C)c(C)cc21 (stereo unspecified) returned PGC1a acetyl inh -12, INS-1E GSIS act -8, PAX8 inh HTS 47, CFTR F508del cor 6, HIV Env fusion -11 and EWS-Fli inh inconclusive.
Screening CCCCc1nn(-c2cc(Cl)ccc2OC)c2c1C(=O)CC(C)(C)C2 returned PGC1a acetyl inh -17, INS-1E GSIS act -15, PAX8 inh HTS 1, CFTR F508del cor -2, HIV Env fusion 57* and EWS-Fli inh 4.
